# Data taken from the supplement of paper PMC4466140.
# B1: unnamed (peptide)
# chain: QPPLPSSAPPIPTSH
# Target: AgAbp1
# Test: SPOT peptide array binding signal intensity (averaged, normalized) (arbitrary units (background-subtracted, floor 0; scale differs between SH3 domains)); higher = stronger binding of the SH3 domain to the peptide
# Method in brief: (§1)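 GST-fused SH3 domains from four yeast species were expressed in E. coli BL21(DE3), purified on glutathione Sepharose and incubated at 10 μg/ml overnight at 4°C in TBS-based blocking buffer on cellulose membranes carrying synthetic 15-mer peptides, with cysteines replaced by serines. Bound protein was detected with anti-GST antibody, an HRP anti-mouse secondary and luminol, then imaged and quantified with Genespotter. Binding signal is the normalized, background-subtracted spot intensity averaged over replicates, in arbitrary units that differ between domains.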
row,Binder,SPOT peptide array binding signal intensity
1,B1,≤ 0

# Target: AgBbc1
# Test: as above
# Method in brief: as §1
row,Binder,SPOT peptide array binding signal intensity
1,B1,≤ 0

# Target: AgBem1-D1
# Test: as above
# Method in brief: as §1
row,Binder,SPOT peptide array binding signal intensity
1,B1,≤ 0

# Target: AgBzz1-D1
# Test: as above
# Method in brief: as §1
row,Binder,SPOT peptide array binding signal intensity
1,B1,35

# Target: AgBzz1-D2
# Test: as above
# Method in brief: as §1
row,Binder,SPOT peptide array binding signal intensity
1,B1,≤ 0

# Target: AgCyk3
# Test: as above
# Method in brief: as §1
row,Binder,SPOT peptide array binding signal intensity
1,B1,≤ 0

# Target: AgFus1
# Test: as above
# Method in brief: as §1
row,Binder,SPOT peptide array binding signal intensity
1,B1,≤ 0

# Target: AgHof1
# Test: as above
# Method in brief: as §1
row,Binder,SPOT peptide array binding signal intensity
1,B1,≤ 0

# Target: AgHse1
# Test: as above
# Method in brief: as §1
row,Binder,SPOT peptide array binding signal intensity
1,B1,≤ 0

# Target: AgLsb1
# Test: as above
# Method in brief: as §1
row,Binder,SPOT peptide array binding signal intensity
1,B1,≤ 0

# Target: AgLsb4
# Test: as above
# Method in brief: as §1
row,Binder,SPOT peptide array binding signal intensity
1,B1,≤ 0

# Target: AgMyo5
# Test: as above
# Method in brief: as §1
row,Binder,SPOT peptide array binding signal intensity
1,B1,1730

# Target: AgNbp2
# Test: as above
# Method in brief: as §1
row,Binder,SPOT peptide array binding signal intensity
1,B1,≤ 0

# Target: AgRvs167
# Test: as above
# Method in brief: as §1
row,Binder,SPOT peptide array binding signal intensity
1,B1,≤ 0

# Target: AgSho1
# Test: as above
# Method in brief: as §1
row,Binder,SPOT peptide array binding signal intensity
1,B1,≤ 0

# Target: AgSla1-D1-D2
# Test: as above
# Method in brief: as §1
row,Binder,SPOT peptide array binding signal intensity
1,B1,≤ 0

# Target: AgSla1-D3
# Test: as above
# Method in brief: as §1
row,Binder,SPOT peptide array binding signal intensity
1,B1,≤ 0

# Target: CaAbp1-D1
# Test: as above
# Method in brief: as §1
row,Binder,SPOT peptide array binding signal intensity
1,B1,≤ 0

# Target: CaAbp1-D2
# Test: as above
# Method in brief: as §1
row,Binder,SPOT peptide array binding signal intensity
1,B1,≤ 0

# Target: CaBbc1
# Test: as above
# Method in brief: as §1
row,Binder,SPOT peptide array binding signal intensity
1,B1,≤ 0

# Target: CaBem1-D1
# Test: as above
# Method in brief: as §1
row,Binder,SPOT peptide array binding signal intensity
1,B1,8.5

# Target: CaBzz1-D1
# Test: as above
# Method in brief: as §1
row,Binder,SPOT peptide array binding signal intensity
1,B1,≤ 0

# Target: CaBzz1-D2
# Test: as above
# Method in brief: as §1
row,Binder,SPOT peptide array binding signal intensity
1,B1,2.5

# Target: CaCyk3
# Test: as above
# Method in brief: as §1
row,Binder,SPOT peptide array binding signal intensity
1,B1,≤ 0

# Target: CaFus1
# Test: as above
# Method in brief: as §1
row,Binder,SPOT peptide array binding signal intensity
1,B1,≤ 0

# Target: CaHof1
# Test: as above
# Method in brief: as §1
row,Binder,SPOT peptide array binding signal intensity
1,B1,≤ 0

# Target: CaHse1
# Test: as above
# Method in brief: as §1
row,Binder,SPOT peptide array binding signal intensity
1,B1,≤ 0

# Target: CaLsb1
# Test: as above
# Method in brief: as §1
row,Binder,SPOT peptide array binding signal intensity
1,B1,≤ 0

# Target: CaLsb4
# Test: as above
# Method in brief: as §1
row,Binder,SPOT peptide array binding signal intensity
1,B1,≤ 0

# Target: CaMyo5
# Test: as above
# Method in brief: as §1
row,Binder,SPOT peptide array binding signal intensity
1,B1,510

# Target: CaNbp2
# Test: as above
# Method in brief: as §1
row,Binder,SPOT peptide array binding signal intensity
1,B1,≤ 0

# Target: CaRvs167
# Test: as above
# Method in brief: as §1
row,Binder,SPOT peptide array binding signal intensity
1,B1,≤ 0

# Target: CaRvs167-3
# Test: as above
# Method in brief: as §1
row,Binder,SPOT peptide array binding signal intensity
1,B1,0.5

# Target: CaSho1
# Test: as above
# Method in brief: as §1
row,Binder,SPOT peptide array binding signal intensity
1,B1,≤ 0

# Target: CaSla1-D1-D2
# Test: as above
# Method in brief: as §1
row,Binder,SPOT peptide array binding signal intensity
1,B1,≤ 0

# Target: CaSla1-D3
# Test: as above
# Method in brief: as §1
row,Binder,SPOT peptide array binding signal intensity
1,B1,≤ 0

# Target: ScAbp1
# Test: as above
# Method in brief: as §1
row,Binder,SPOT peptide array binding signal intensity
1,B1,≤ 0

# Target: ScBbc1
# Test: as above
# Method in brief: as §1
row,Binder,SPOT peptide array binding signal intensity
1,B1,≤ 0

# Target: ScBem1-D1
# Test: as above
# Method in brief: as §1
row,Binder,SPOT peptide array binding signal intensity
1,B1,≤ 0

# Target: ScBzz1-D1
# Test: as above
# Method in brief: as §1
row,Binder,SPOT peptide array binding signal intensity
1,B1,≤ 0

# Target: ScBzz1-D2
# Test: as above
# Method in brief: as §1
row,Binder,SPOT peptide array binding signal intensity
1,B1,≤ 0

# Target: ScCyk3
# Test: as above
# Method in brief: as §1
row,Binder,SPOT peptide array binding signal intensity
1,B1,≤ 0

# Target: ScFus1
# Test: as above
# Method in brief: as §1
row,Binder,SPOT peptide array binding signal intensity
1,B1,≤ 0

# Target: ScHof1
# Test: as above
# Method in brief: as §1
row,Binder,SPOT peptide array binding signal intensity
1,B1,≤ 0

# Target: ScHse1
# Test: as above
# Method in brief: as §1
row,Binder,SPOT peptide array binding signal intensity
1,B1,≤ 0

# Target: ScLsb1
# Test: as above
# Method in brief: as §1
row,Binder,SPOT peptide array binding signal intensity
1,B1,≤ 0

# Target: ScLsb2
# Test: as above
# Method in brief: as §1
row,Binder,SPOT peptide array binding signal intensity
1,B1,≤ 0

# Target: ScLsb3
# Test: as above
# Method in brief: as §1
row,Binder,SPOT peptide array binding signal intensity
1,B1,≤ 0

# Target: ScLsb4
# Test: as above
# Method in brief: as §1
row,Binder,SPOT peptide array binding signal intensity
1,B1,≤ 0

# Target: ScMyo3
# Test: as above
# Method in brief: as §1
row,Binder,SPOT peptide array binding signal intensity
1,B1,2510

# Target: ScMyo5
# Test: as above
# Method in brief: as §1
row,Binder,SPOT peptide array binding signal intensity
1,B1,1600

# Target: ScNbp2
# Test: as above
# Method in brief: as §1
row,Binder,SPOT peptide array binding signal intensity
1,B1,≤ 0

# Target: ScPex13
# Test: as above
# Method in brief: as §1
row,Binder,SPOT peptide array binding signal intensity
1,B1,≤ 0

# Target: ScRvs167
# Test: as above
# Method in brief: as §1
row,Binder,SPOT peptide array binding signal intensity
1,B1,≤ 0

# Target: ScSho1
# Test: as above
# Method in brief: as §1
row,Binder,SPOT peptide array binding signal intensity
1,B1,≤ 0

# Target: ScSla1-D1-D2
# Test: as above
# Method in brief: as §1
row,Binder,SPOT peptide array binding signal intensity
1,B1,≤ 0

# Target: ScSla1-D3
# Test: as above
# Method in brief: as §1
row,Binder,SPOT peptide array binding signal intensity
1,B1,≤ 0

# Target: SpAbp1-D1
# Test: as above
# Method in brief: as §1
row,Binder,SPOT peptide array binding signal intensity
1,B1,2.5

# Target: SpBbc1
# Test: as above
# Method in brief: as §1
row,Binder,SPOT peptide array binding signal intensity
1,B1,4.25

# Target: SpBzz1-D1
# Test: as above
# Method in brief: as §1
row,Binder,SPOT peptide array binding signal intensity
1,B1,≤ 0

# Target: SpBzz1-D2
# Test: as above
# Method in brief: as §1
row,Binder,SPOT peptide array binding signal intensity
1,B1,≤ 0

# Target: SpCyk3
# Test: as above
# Method in brief: as §1
row,Binder,SPOT peptide array binding signal intensity
1,B1,≤ 0

# Target: SpHof1
# Test: as above
# Method in brief: as §1
row,Binder,SPOT peptide array binding signal intensity
1,B1,≤ 0

# Target: SpHof1-2
# Test: as above
# Method in brief: as §1
row,Binder,SPOT peptide array binding signal intensity
1,B1,≤ 0

# Target: SpHof1-3
# Test: as above
# Method in brief: as §1
row,Binder,SPOT peptide array binding signal intensity
1,B1,≤ 0

# Target: SpHse1
# Test: as above
# Method in brief: as §1
row,Binder,SPOT peptide array binding signal intensity
1,B1,17.5

# Target: SpLsb1
# Test: as above
# Method in brief: as §1
row,Binder,SPOT peptide array binding signal intensity
1,B1,≤ 0

# Target: SpLsb4
# Test: as above
# Method in brief: as §1
row,Binder,SPOT peptide array binding signal intensity
1,B1,≤ 0

# Target: SpMyo1
# Test: as above
# Method in brief: as §1
row,Binder,SPOT peptide array binding signal intensity
1,B1,1080

# Target: SpNbp2
# Test: as above
# Method in brief: as §1
row,Binder,SPOT peptide array binding signal intensity
1,B1,≤ 0

# Target: SpPex13
# Test: as above
# Method in brief: as §1
row,Binder,SPOT peptide array binding signal intensity
1,B1,1

# Target: SpRvs167
# Test: as above
# Method in brief: as §1
row,Binder,SPOT peptide array binding signal intensity
1,B1,≤ 0

# Target: SpSla1-D1-D2
# Test: as above
# Method in brief: as §1
row,Binder,SPOT peptide array binding signal intensity
1,B1,≤ 0

# Target: SpSla1-D3
# Test: as above
# Method in brief: as §1
row,Binder,SPOT peptide array binding signal intensity
1,B1,3.5
